High-throughput results (PubChem)
TGFb inhibitor = qHTS for Inhibitors of TGF-b; HepG2 CAGA-GFP TGF-b/SMAD3 reporter, GFP fluorescence, 18 h; TGF-beta stimulated, 500 pg/mL final; 410,000 tested, 1.2% active; Potency, µM (series often up to 46.1 µM), for inactives: top-dose activity, negative = inhibition, hits mostly inhibitors; AID 588855, 2011; also: % is scaled to controls: 0 for no effect and ±100 for the full control effect; nearly all actives have a fitted effect of over 65% in size
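Cell-based qHTS in HEPG2 carrying a CAGA-GFP Smad reporter; compounds added before 500 pg/mL final TGF-beta, 18 h incubation at 37 degrees C, GFP fluorescence quantified per cell by imaging cytometry.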
TDP1 cell CPT = qHTS for Inhibitors of human tyrosyl-DNA phosphodiesterase 1 (TDP1): qHTS in cells in presence of CPT; 420,000 tested, 12% active; chicken DT40 Tdp1-/-;hTDP1 cells + 20 nM CPT, ATP luminescence, 48 h; Potency, µM (series often up to 46.2 µM), for inactives: at the top dose activity change, negative = growth inhibition, hits mostly inhibitors; also: % is scaled to controls: 0 for no effect and ±100 for the full control effect; nearly all actives have a fitted effect of over 55% in size
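Chicken DT40 Tdp1-/- cells stably complemented with human TDP1 were seeded at 400 cells/well in medium containing 20 nM camptothecin, exposed to pin-transferred compounds, and grown at 37 °C for at least 48 hr. Viability was read as ATP luminescence.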
HepG2 viability = qHTS for Inhibitors of TGF-b: Cytotox Counterscreen. HepG2 CAGA-GFP viability, ATP luminescence, 18 h. 410,000 tested, 0.76% active. Potency, µM (series often up to 46.1 µM), for the others: top-dose activity change, negative = cytotoxicity, actives largely listed as cytotoxic. AID 588856, 2011
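CellTiter-Glo luminescence gave cytotoxicity after 18 hours at 37 degrees C. The cells were HepG2 CAGA-GFP in 1% FBS DMEM, stimulated with 500 pg/mL TGF-beta after compound addition. %Activity was normalised to no-cell wells (complete cell-killing) and DMSO (no toxicity), and curves were fitted and classified.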
ATXN viability = Viability Counterscreen for Primary qHTS for Inhibitors of ATXN expression; Potency, µM (titrated, usually from 56.7 µM), hits mostly cytotoxic; AID 651635, 2014; S2 cells (HEK-293 line with an ATXN2-luciferase reporter) viability, CellTiter-Fluor protease fluorescence, 24 h; 400,000 tested, 0.49% active; also: nearly all actives have a fitted effect of over 40% in size
TDP1 cell noCPT = qHTS for Inhibitors of human tyrosyl-DNA phosphodiesterase 1 (TDP1): qHTS in cells in absence of CPT; Potency, µM (series often up to 46.2 µM), without a hit: at the highest dose activity change, negative = growth inhibition, most hits filed as inhibitors; DT40 Tdp1-/- hTDP1 cells, no CPT, ATP luminescence, 48 h; 420,000 tested, 15% active; also: % is scaled to controls: 0 for no effect and ±100 for the full control effect; nearly all actives have a fitted effect of over 55% in size
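Readout: luminescence from CellTiter-Glo after 30 min in the dark at RT. Cells: DT40 Tdp1-/- with stable hTDP1, 400/well. Exposure: compounds alone, ≥48 hr, 37 °C.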
ATXN2 expr inh = Primary qHTS for Inhibitors of ATXN expression; 360,000 tested, 0.72% active; Potency, µM (titrated, usually from 57 µM), without a hit: at the highest dose activity change, negative = inhibition, hits mostly inhibitors; HEK-293 ATXN2-luciferase reporter, luminescence, 24 h; also: % is scaled to controls: 0 for no effect and ±100 for the full control effect; nearly all actives have a fitted effect of over 55% in size
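ATXN2-luciferase reporter cells (luciferase flanked by upstream and downstream ATXN2 gene portions) were treated 24 h at 37 °C with compounds at up to 57 uM. SteadyGlo luminescence gave expression; GF-AFC fluorescence gave viability.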
* = called active by the depositor; i = inactive; ? = inconclusive; · = no result given. This is a sample that favours compounds with a hit; in the whole collection about 17% have one here. Calls follow the shape of the dose curve; as a rule, active = well fitted curve in the direction sought with a large enough effect; inconclusive = small, poorly fitted or top-dose-only effect, or another doubt; inactive = no such curve, though single readings can be large; an effect the other way counts as inactive or inconclusive. Potency is read from the fitted curve at half-maximal effect.

SMILES	TGFb inhibitor	TDP1 cell CPT	HepG2 viability	ATXN viability	TDP1 cell noCPT	ATXN2 expr inh
CC(=O)N1CCc2cc(S(=O)(=O)N3CC(C)CC(C)C3)ccc21 (stereo not given)	2%	?	-1%	i	-18%	-2%
CN(CCNC(=O)c1cc2c(=O)n(C)c3ccccc3c2n1C)Cc1ccccc1	?	?	-37%	i	?	-36%
CCOc1ccc(N(CC(=O)Nc2ccccc2)S(C)(=O)=O)cc1	-16%	-8%	-24%	i	-19%	21%
CCOC(=O)c1c(NC(=O)/C=C/c2ccc(OCC)cc2)sc(C(C)=O)c1C	16%	·	7%	i	·	2%
CN1CCN(c2ccccc2NC(=O)c2ccc(N3CCCC3)c([N+](=O)[O-])c2)CC1	10%	?	7%	?	?	-23%
O=C(Cn1nnc2ccccc21)OCC(=O)c1ccc(F)cc1	-9%	17%	-19%	i	-1%	6%
CC1CCc2cc(F)cc3c2N1C(=O)C(C(=O)Nc1cnccn1)C3=O (stereo not given)	0%	1µM*	-25%	·	0.79µM*	·
COC(=O)[C@]12CCCCC=C1N(Cc1cccc3ccccc13)C(=O)[C@H](CC(=O)NCc1ccccc1)C2	·	?	·	?	18µM*	?
COc1cc2c(cc1OC)C(C)N(C(=O)c1cc(Cl)nc(Cl)c1)CC2 (stereo not given)	3%	7.3µM*	-5%	i	?	-13%
Cc1ccc(Cc2c(-c3ccc(Br)cc3)nc3cc(C)ccn23)cc1	13%	23µM*	1%	?	21µM*	54%
COc1ccc(-n2c(COc3ccccc3)n[nH]c2=S)cc1	15%	1%	1%	i	-2%	4%
Cc1ccc(S(=O)(=O)Nc2ccc(O)c3ccccc23)c(C)c1	?	3.7µM*	-95%	?	5.2µM*	-39%
COc1cc(OC)nc(Nc2nc(CN)cs2)n1	27%	-30%	-7%	i	?	-11%
COc1ccc(C)cc1N(C(=O)c1ccc(F)cc1)c1nc2ccccc2s1	6%	?	14%	?	16µM*	-18%
Cc1ccc(S(=O)(=O)c2c(Nc3ccc(C)c(C)c3)sc(C(=O)c3ccc4c(c3)OCO4)c2N)cc1	1%	?	-13%	·	?	·
Cc1ccccc1NC(=O)c1nc(S(C)(=O)=O)ncc1Cl	16µM*	2.3µM*	-119%	·	2.3µM*	·
COc1ccc(S(=O)(=O)Nc2cccnc2)cc1OC	13%	3%	1%	i	16%	1%
CNC(=S)NNC(=O)c1sc2cc(C(F)(F)F)cnc2c1-c1ccccn1	0%	6%	2.5µM*	i	?	-3%
O=C(CCc1nc(-c2ccc(F)cc2)no1)Nc1cccc(C(=O)NC2CC2)c1	-9%	?	-22%	i	16µM*	-20%
Cc1cc(C(=O)N/N=C/c2ccc([N+](=O)[O-])cc2)c2ccccc2n1	0%	2.9µM*	54%	i	3.3µM*	?
COc1ccc(Cc2nnc(SC)n2-c2ccc(F)cc2)cc1OC	-5%	-30%	-58%	i	-11%	-8%
CC(C)CNC(=S)N1CCN(c2nc(-c3ccc(Cl)cc3)cs2)CC1	?	?	-40%	?	16µM*	16µM*
Cc1c(C(=O)Nc2ccc(F)c(F)c2)oc2ccc(S(=O)(=O)N(C)C3CCCCC3)cc12	?	18µM*	0%	·	15µM*	·
Cc1cc(=O)oc2cc(Oc3ncccc3[N+](=O)[O-])ccc12	9%	23%	1%	i	-9%	-15%
COc1ccc(NC(=O)C2CCCN2S(=O)(=O)c2ccc3c(c2)CC(C)N3C(C)=O)cc1OC (stereo not given)	3%	?	0%	i	0%	5%
SMILES	TGFb inhibitor	TDP1 cell CPT	HepG2 viability	ATXN viability	TDP1 cell noCPT	ATXN2 expr inh
O=C(CCn1ccc2cc(S(=O)(=O)N3CCCC3)ccc21)NCc1ccccc1	?	-29%	-58%	i	-7%	-22%
Nc1nc2ccc(Cl)cc2cc1C(=O)NCc1ccc(Oc2ccccc2)cc1	·	0.65µM*	·	i	1.3µM*	-15%
CCOC(=O)C(C)(C)N(Cc1ccccc1C)S(=O)(=O)c1ccc(Cl)c([N+](=O)[O-])c1	7%	?	-21%	i	12µM*	-16%
Cc1csc(N/N=C/c2ccccn2)n1	?	0.58µM*	-27%	·	0.46µM*	14µM*
C[C@@H]1CN([C@@H](C)CO)S(=O)(=O)c2ccc(Br)cc2O[C@@H]1CN(C)C(=O)C1CC1	0%	-3%	-15%	i	?	2%
Cc1ccc(NC(=O)[C@H](CSCc2ccccc2)N2Cc3ccccc3C2=O)cc1	-4%	-27%	-1%	i	?	21%
CC(C)c1nn2c(=O)cc(COC(=O)c3ccc(NC(=O)C4CCCCC4)cc3)nc2s1	6%	?	-1%	·	21µM*	·
COc1ccc(N(C)S(=O)(=O)c2ccc(Cl)c(C(=O)NCC(C)(C)N3CCOCC3)c2)cc1	-7%	9.2µM*	-9%	i	9.2µM*	-15%
CCCn1nc2cc(C(=O)NCC34CC5CC(CC(C5)C3)C4)ccc2c1OCC	?	21µM*	-5%	?	18µM*	-25%
NC(=O)c1ccc(N2CCN(S(=O)(=O)c3cccs3)CC2)c([N+](=O)[O-])c1	2%	8.2µM*	-27%	i	3.7µM*	·
COc1ccc(N2CCN(C(CNC(=O)C(=O)NCCCN(C)C)c3cccnc3)CC2)cc1 (stereo not given)	4%	-3%	-12%	i	-29%	12%
CCOc1ccc(-c2nc(Cn3c(=O)cc(-c4ccccc4)c4c(C)nn(C)c43)c(C)o2)cc1	0%	-5%	5%	·	4%	·
COc1ccc(CNC(=O)c2cnc(N(C)C)nc2)cc1	0%	0%	1%	i	?	7%
N#Cc1ccc(CN2CC3(CCN(C(=O)c4ccco4)CC3)C2)cc1	·	12%	·	·	-15%	·
